# From PubChem BioAssay AID686979 (National Center for Advancing Translational Sciences (NCATS), 2013)
# Hit rate of the full screen: of about 420,000 compounds, about 50,000 (12%) were called active. Where a call stands in place of a potency, no number is given. Roughly 26% stayed inconclusive and do not appear here. Only a selection was taken, and actives are over-represented in it overall. A number with no mark means an inactive call. Calls follow the shape of the dose curve; as a rule, active = well fitted inhibition curve with a large enough effect; inconclusive = small, poorly fitted or top-dose-only effect; inactive = flat fitted curve, though single readings scatter.
# Experiment: qHTS for Inhibitors of human tyrosyl-DNA phosphodiesterase 1 (TDP1): qHTS in cells in presence of CPT; also: nearly all actives have a fitted effect of over 55% in size
# Conditions: chicken DT40 Tdp1-/-;hTDP1 cells + 20 nM CPT, ATP luminescence, 48 h; series mostly up to 46.2 µM
# Outline: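 Cell growth measured by CellTiter-Glo luminescence after a minimum 48 h, 37 C compound exposure with 20 nM CPT in Tdp1-knockout DT40 cells stably expressing hTDP1, seeded 400/well; qHTS titration format.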
# Potency is read from the fitted curve at half-maximal effect.
Structure (SMILES),Potency,"activity change, negative = growth inhibition"
Cc1c(S(=O)(=O)NC(C)c2ccccc2)c(=O)n(C)c(=O)n1C (stereo unspecified),inactive,
Cc1cc(C)c(S(=O)(=O)Nc2c(C)n(C)n(-c3ccccc3)c2=O)cc1[N+](=O)[O-],inactive,
COc1ccc(N(C)C(=O)C2CCN(S(=O)(=O)c3cccc4nsnc34)CC2)cc1,inactive,
Cc1cccc(OCC(=O)Nc2ccccc2F)c1,inactive,
COc1cc(-c2nc(S(=O)(=O)c3ccc(Cl)cc3)c(N(C)C)o2)cc(OC)c1OC,inactive,
O=C(CN1C(=O)NC2(CCCCCC2)C1=O)NCc1cccs1,inactive,
CCc1ccc(CN(C)C(C)C(=O)Nc2ccc(S(=O)(=O)N3CCCC3)cc2)cc1 (stereo unspecified),18.4 µM (active),
COc1ccc(C(C(=O)NCC2CCCO2)N(C(=O)Cn2nnc3ccccc32)c2ccc(NC(C)=O)cc2)cc1OC (stereo unspecified),inactive,
COc1cc(NS(=O)(=O)c2cccs2)cc(OC)c1,inactive,
CCOc1ccc(NC(=O)C(CC(C)C)N2Cc3ccccc3C2=O)cc1 (stereo unspecified),inactive,
CCOC(=O)C(C)Sc1nc2ccccc2c(=O)n1CC1CCCCC1 (stereo unspecified),12.6 µM (active),
CC(C)C[C@@H](CO)N1CCN(Cc2ccc(O)cc2)CCC1=O,inactive,
Cc1ccc(C(=O)NCC(=O)O)cc1S(=O)(=O)N1CCCCC1,inactive,
O=C1C(Sc2cccc(F)c2)=C[C@@]2(O)CC[C@@H](O)[C@]1(Sc1cccc(F)c1)[C@H]2O,16.4 µM (active),
CC(C)Cn1c(N2CCN(C(=O)/C=C/c3ccccc3)CC2)nc2ccccc21,18.4 µM (active),
Cc1cc(=O)n(CC(=O)Nc2cccc([N+](=O)[O-])c2)c(-n2nc(C)cc2C)n1,20.6 µM (active),
CN(CC(=O)Nc1ccccc1F)CC(=O)Nc1ccccc1Br,inactive,
Cc1ccc(S(=O)(=O)c2c(COC(=O)c3cccc(Cl)c3)c(-c3ccccc3)nn2C)cc1,23.1 µM (active),
CCCCCCCCn1c2c(c(=N)c3c1CCC3)CCCC2,0.92 µM (active),
COc1ccc(-c2c(C(C)=O)c(C)nc3sc4c(=O)n(-c5ccc(C)cc5)nnc4c23)cc1,inactive,
O=C1/C(=C/c2ccc3c(c2)OCO3)CCC/C1=C\c1ccc2c(c1)OCO2,inactive,
COc1ccc(C(=O)n2nc(-c3ccc(C)cc3)nc2N)cc1OC,13 µM (active),
O=S(=O)(c1ccc(F)cc1)N1CCN=C1SCc1cccc(F)c1,inactive,
CCOC(=O)c1sc(=S)n(-c2cccc(OC)c2)c1N,35.5 µM (active),
COc1ccc(/C=C(\C#N)c2c[nH]c3ccccc23)cc1,1.16 µM (active),
COc1ccc(CNC(=O)[C@@H]2CC=C[C@@H]3CCN(C4CC4)C(=O)[C@@H]32)cc1,inactive,

Structure (SMILES),Potency,"activity change, negative = growth inhibition"
CCN(c1ccccc1)S(=O)(=O)c1ccc(OCC(=O)N2CCCC2)cc1,inactive,
Cc1cc(C)cc(NC(=O)CCN2C(=O)c3ccccc3C2=O)c1,inactive,
COc1cc(OC)c(C(=O)NCc2ccc3c(c2)OCO3)cc1OC,inactive,
O=C(c1cccs1)N1C[C@H](n2cc(C3CC3)nn2)[C@@H](O)C[C@@H]1c1ccccc1,inactive,
COc1ccc(-c2nc3cc([N+](=O)[O-])ccc3o2)cc1OC,inactive,
CCc1nc2c(OCc3ccc(C(=O)OC)cc3)cccn2c1N(C)C(=O)C(C)C,20.6 µM (active),
CC(=O)N1c2ccc(S(=O)(=O)N3CCC(C(=O)NCc4ccc(F)cc4)CC3)cc2CC1C (stereo unspecified),inactive,
Cc1ccc(-n2c(C)nnc2SCC(=O)NC2CC2)cc1,inactive,
COc1cc(=O)n2c(c1C(=O)NC(C)c1ccco1)CCN(Cc1cc(C)cc(C)c1)CC2 (stereo unspecified),,-2.45% [at 9.04 µM]
CC1O[C@H](OC2C(COC3OC(CO)C(O)[C@H](O)C3O)OC(OC3CC[C@]4(C)C(CC[C@@]5(C)[C@@H]4C=C[C@]46OC[C@@]7(CCC(C)(C)C[C@H]74)C(O)C[C@@]56C)C3(C)C)C(O)C2O)C(O)C(O)C1O (stereo partly specified),inactive,
Cc1c(C(=O)NCCN2C(=O)S/C(=C\c3cccs3)C2=O)cccc1[N+](=O)[O-],inactive,
NC(=O)CCN1CCN(S(=O)(=O)/C=C/c2ccccc2)CC1,inactive,
CCOc1ccc(S(=O)(=O)N2CCC(C(=O)OCc3ccc(OC)cc3)CC2)cc1,inactive,
C/C=C/C=C/C(=O)O,inactive,
CCCC(=O)N1CCC(CCC(=O)NC2CC2)CC1,inactive,
CCOC(=O)CN1C(C(=O)c2ccccc2)=C(OC(=O)C(C)(C)C)c2ccccc2S1(=O)=O,20.6 µM (active),
O=C(O)CCn1c(SCc2cc(=O)n3ccccc3n2)nc2ccsc2c1=O,inactive,
CCOC(=O)CCNC(=O)N1CCCC(C(=O)c2ccccc2SC)C1 (stereo unspecified),inactive,
CCOC(=O)c1c(C)[nH]c(C(=O)OCC(=O)c2ccc(OC)cc2OC)c1C,inactive,
COC(=O)C1=C(C)N=C2SC(C)C(=O)N2C1/C=C/c1ccccc1 (stereo unspecified),inactive,
Cc1cc(C)nc(SC(C)C(=O)N/N=C/c2cccs2)n1 (stereo unspecified),inactive,
CCC(C)(C)NC(=O)C(c1ccc(O)cc1)N(Cc1ccco1)C(=O)CCC(=O)Nc1ccccn1 (stereo unspecified),inactive,
Cc1nc(Nc2ccc(S(=O)(=O)N3CCCC3)cc2)c2nnn(Cc3ccccc3)c2n1,inactive,
O=C(Nc1ncc([N+](=O)[O-])s1)C1COc2ccccc2O1 (stereo unspecified),14.6 µM (active),
O=[N+]([O-])c1cccc(S(=O)(=O)NCc2ccccn2)c1,inactive,
